High-throughput results deposited in PubChem by Broad Institute.
Tgondii IFNg: T. gondii growth inhibition under IFN-gamma; Toxoplasma gondii growth in IFN-gamma-treated host cells; hits give low values; activity change, negative = inhibition, % (test concentration not listed); actives 3.8% (n = 69,000); AID 1259416; in the data active means activity change below about -70%, passing the limit was not always enough;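 further: host cells are HeLa cells infected with Toxoplasma gondii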
* hit, by the source's call; i = inactive; ! = not confirmed by another sample. The entries come from a sample that favours hits as a whole.

SMILES	Tgondii IFNg
Cc1cc(C(=O)c2ccc(C(C)(C)C)cc2)c(N)s1	19.0
O=C(C[C@@H]1CC[C@H]2[C@@H](COC[C@H](O)CN2C(=O)c2ccncc2)O1)Nc1ccc(-c2ccccc2)cc1	-43.0
O=C(CCSc1ccccn1)c1ccc(Cl)cc1	25.3
COc1ccc(S(=O)(=O)N2CCC3(CC2)Nc2ccc(Cl)cc2-n2cccc23)cc1	-52.1
CNc1ncc(C(=O)N2CCCC(C(=O)c3ccc(Cl)cc3C)C2)cn1 (configuration not stated)	9.3
Cc1cccc(Nc2nc(C(=O)NCc3cccc(Cl)c3)nc3ccccc23)c1	-96.3*
O=C1CC(CSc2nnc(-c3ccc(Cl)cc3)n2-c2ccccc2)=NN1	-41.9
COc1ccc([C@H]2C/C=C\C[C@@H](c3ccc4c(c3)OCO4)NC(=O)CCC(=O)N2)c(OC)c1	-51.6
Cn1nccc1-c1nc(NCc2ccccn2)ncc1-c1ccsc1	-93.0*
CCCc1[nH]c(=O)cc2cc(OC)c(OC)cc12	-39.8
Nc1ccccc1NC(=O)c1ccc(CNc2nccc(-c3cccnc3)n2)cc1	-79.3*!
O=C(O)c1cccnc1CN1CCCC(Oc2ccc(F)cc2)C1 (configuration not stated)	-35.2
CCN(CC)S(=O)(=O)c1ccc2oc3ccc(S(=O)(=O)N(CC)CC)cc3c2c1	-7.8
Cc1oc(C2CCN(C(=O)Nc3cc(F)cc(F)c3)CC2)nc1C(=O)N1CCCC1	-28.3
CC(=O)O[C@]1(C(C)=O)CC[C@H]2[C@@H]3C=CC4=CC(=O)CC[C@]4(C)[C@H]3CC[C@@]21C	13.6
CCc1nc(C)c(C(=O)N(C)Cc2ccc3nsnc3c2)o1	-3.0
CC1=C(C(=O)N(C)Cc2ccc3c(c2)OCO3)C(c2cccnc2)NC(=O)N1 (configuration not stated)	147.9
COc1cccc(C2CCCN2C(=O)c2ccc3nc(C(F)(F)F)[nH]c3c2)c1 (configuration not stated)	-28.0
CS(=O)(=O)N1CCCC1C(=O)NCc1cnn2ccccc12 (configuration not stated)	-24.8
O=C(NCCCc1ccccn1)c1ccc(N[C@H]2CCCC[C@@H]2O)nc1	7.2
O=C(Nc1ccccc1C(=O)Nc1cccc2ccccc12)Nc1cccc2ccccc12	134.9
CCCNC(=O)CCCc1nc(-c2ccc(OC)cc2)no1	-16.3
Cc1cnc(CNC(=O)c2nc(-c3cn(Cc4ccccc4)c(C)n3)n3ccccc23)cn1	-2.3
Cc1cc(C(=O)NCc2ccccc2-n2ccnc2C)nc(C)n1	-3.7
COc1ccccc1-c1cccc(-c2nc(C(=O)NCc3ccncc3)cc3c2[C@H](CCO)N([S@@](=O)C(C)(C)C)C3)c1	-1.9
SMILES	Tgondii IFNg
O=C(N(Cc1nc2ccccc2c(=O)[nH]1)Cc1cccs1)C12CC3CC(CC(C3)C1)C2	-40.6
COc1ccc(-c2ccc3[nH]nc(N)c3c2)cn1	-72.7*
O=c1cc(CN2CCCC(CCc3c(F)cccc3F)C2)[nH]c(=O)[nH]1 (configuration not stated)	1.1
C[C@H](CO)N1C[C@H](C)[C@H](CN(C)S(=O)(=O)c2cn(C)cn2)Oc2cc(C#Cc3cccc(F)c3)ccc2S1(=O)=O	-93.3*
c1ccc2c(-c3c[nH]c4ccccc34)c3ccccc3nc2c1	-86.0*
Cc1nonc1C1CCCN1CCC(=O)Nc1nnc(C2CC2)s1 (configuration not stated)	9.6
O=C(Cn1ncc2c(N3CCN(c4ccccn4)CC3)ncnc21)Nc1ccccc1C(F)(F)F	30.2
Cc1cc(C)cc(NC(=O)CC2Sc3ccccc3NC2=O)c1 (configuration not stated)	2.9
Cc1ccccc1C1CC(=O)c2cnc3[nH]n(-c4ccccc4)c(=O)c3c2C1 (configuration not stated)	-90.9*
COc1cc2c(cc1OC)CN(Cc1c(C(C)C)[nH]c3ncccc13)CC2	-38.0
COc1ccc(Nc2nc(-c3nnc(-c4cccc(C)c4)o3)nc3ccccc23)cc1	i
O=C(c1cnccn1)N1CCC2(CC1)CN(c1ncccn1)CCO2	3.8
Cc1nc(N(C)C)ncc1C(=O)NCC1(c2ccccc2F)CCCC1	-12.9
Cc1cc(=O)[nH]c(CCNC(=O)[C@@H](O)c2ccccc2)n1	-5.3
CN(C)CC/C=C1/c2ccccc2COc2ccc(CC(=O)O)cc21	-1.9
Cc1ccc(-c2coc(-c3ccc(NC(=O)Nc4ccc(F)cc4)cc3)n2)cc1	28.6
Cc1ccc(SCC(=O)NC(C)C)cc1	-22.1
COc1nccnc1-c1c[nH]c2ccc(C)cc12	137.9
O=C(c1cn(-c2ccccc2)nn1)N(C/C=C/c1ccccc1)C1CC1	75.7
COc1ccc(-c2nnc(-c3nc(NCc4ccccc4)c4ccccc4n3)o2)cc1	-68.5
O=C1NC(=O)C(Cc2ccccc2F)(C2CCNCC2)N1 (configuration not stated)	-2.5
CSc1sc(C(=O)Nc2cc(C(F)(F)F)cc(C(F)(F)F)c2)c2c1C=CCC2	-54.6
O=C(c1ccc2c(c1)OCO2)N1CC[C@@H]2[C@H](CO)Nc3ccc(C#Cc4ccccc4)cc3[C@@H]21	-36.5
CCOc1cccc(C2c3[nH]c4ccccc4c3CCN2C(=O)c2ccc(OC)cc2)c1 (configuration not stated)	-92.5*
CCCc1ccc(S(=O)(=O)N2CCC[C@@H]2C(=O)NCCc2csc(-c3ccccc3)n2)cc1	-49.6
SMILES	Tgondii IFNg
Cc1oc(-c2ccc(C(=O)NCCN(C)C)cc2)nc1CN1CCc2ccccc21	-111.8*
COc1ccc(NC(=O)c2ccc(SC)cc2OC)cn1	142.3
CCN1c2ccccc2-n2cccc2C12CCN(C(=O)Nc1ccccc1C(F)(F)F)CC2	185.0
CCOc1cccc(C2c3[nH]c4ccccc4c3CCN2C(=O)c2ccco2)c1 (configuration not stated)	-109.4*
COc1cccc(C(=O)N2CCc3c([nH]c4ccccc34)C2c2ccc(F)cc2)c1 (configuration not stated)	i
C[C@H]1CN([C@@H](C)CO)S(=O)(=O)c2ccc(-c3ccc(F)cc3)cc2O[C@H]1CN(C)Cc1ccccc1C(=O)O	-0.1
CC(C)CC(=O)N1CCC2(C1)CN(c1ccccc1)C(=O)CN2C (configuration not stated)	-45.7
CC(C)N1CC[C@@]2(C[C@@H](NS(=O)(=O)C3CC3)CCO2)C1	-4.6
Cc1ccccc1CNc1nc(-c2nnc(-c3ccccc3)o2)nc2ccccc12	-89.8*
COc1ccccc1C(=O)Nc1ccc(-c2nc(Cn3nc(C)cc3C)c(C)o2)cc1	-84.7*
Cn1c(C(=O)NCc2ccco2)cc2c1c1ccccc1n2CC1CC1	3.5
Cc1csc(CN2C[C@H]3CCCO[C@H]3[C@H](N3CCCC3)C2)n1	-0.7
O=C1CCCN1[C@@H]1CN(c2nncs2)C[C@H]2CCCO[C@H]21	2.1
S=C(Nc1ccc(Oc2ccc(Cl)cc2)cc1)Nc1cccc(Cl)c1Cl	-31.6
CCn1c(CNC(=O)COCc2nc3ccc(C)cc3[nH]2)nc2ccccc21	37.7
O=c1[nH]c(NCCO)nc2sc3c(c12)CCCC3	9.3
O=C(O)COCCN1CCN([C@H](c2ccccc2)c2ccc(Cl)cc2)CC1	22.8
N#CCCNC(=O)c1cc2c(c3ccccc3n2CC2CC2)n1-c1ncccn1	-45.9
